Assay results from the supplement of paper PMC6555819.

Assays:
Experiment in all cases: PBM binding z-score (relative to random genomic background probes); higher = stronger binding; sequences stand for … in GC…GCGATTGACAGCGTAGAATGAAGG
[1] = system: FXR:RXRa (NR concentration 270 nM, RXRa partner concentration 90 nM)
Method in brief: (§1)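 Ligand-free nuclear receptor dimers were applied to custom Agilent 4×180K protein-binding microarrays whose double-stranded probes carried direct-repeat seeds, single-nucleotide variants, half-site ablations and random human genomic background sequences in 34-nt variable regions. Incubation lasted 1 h. Binding z-scores were computed against the random background probes from regression-normalized fluorescence.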

[2] = system: LXRa:RXRa (NR concentration 270 nM, RXRa partner concentration 90 nM)
Method in brief: as §1

[3] = system: LXRa homodimer (NR concentration 270 nM)
Method in brief: as §1

[4] = system: LXRb:RXRa (NR concentration 270 nM, RXRa partner concentration 90 nM)
Method in brief: as §1

[5] = system: LXRb homodimer (NR concentration 270 nM)
Method in brief: as §1

[6] = system: PPARa:RXRa (NR concentration 270 nM, RXRa partner concentration 90 nM)
Method in brief: as §1

[7] = system: PPARg:RXRa (NR concentration 180 nM, RXRa partner concentration 90 nM)
Method in brief: as §1

[8] = system: PPARg:RXRa 270nM:90nM, anti-RXR (NR concentration 270 nM, RXRa partner concentration 90 nM)
Method in brief: as §1

[9] = system: PPARg:RXRa 30nM:10nM, anti-RXR (NR concentration 30 nM, RXRa partner concentration 10 nM)
Method in brief: as §1

[10] = system: PPARg:RXRa 90nM:30nM, anti-RXR (NR concentration 90 nM, RXRa partner concentration 30 nM)
Method in brief: as §1

[11] = system: PPARg:RXRa DBDmut IVT, anti-RXR (DBD mutation: RXRa K156A/R161A, NR concentration 270 nM, RXRa partner concentration 90 nM)
Method in brief: as §1

[12] = system: PPARg:RXRa IVT, anti-PPARg (NR concentration 270 nM, RXRa partner concentration 90 nM)
Method in brief: as §1

[13] = system: PPARg DBDmut:RXRa IVT, anti-PPARg (DBD mutation: PPARg1 K132A/R137A, NR concentration 270 nM, RXRa partner concentration 90 nM)
Method in brief: as §1

[14] = system: PPARg DBDmut IVT, anti-PPARg (DBD mutation: PPARg1 K132A/R137A, NR concentration 270 nM)
Method in brief: as §1

[15] = system: PPARg homodimer (NR concentration 180 nM)
Method in brief: as §1

[16] = system: PXR:RXRa (NR concentration 270 nM, RXRa partner concentration 90 nM)
Method in brief: as §1

[17] = system: PXR homodimer (NR concentration 270 nM)
Method in brief: as §1

[18] = system: RARa:RXR (NR concentration 270 nM, RXRa partner concentration 90 nM)
Method in brief: as §1

[19] = system: RARa homodimer (NR concentration 270 nM)
Method in brief: as §1

[20] = system: RARb:RXRa (NR concentration 270 nM, RXRa partner concentration 90 nM)
Method in brief: as §1

Sequence	PBM binding z-score [1]	PBM binding z-score [2]	PBM binding z-score [3]	PBM binding z-score [4]	PBM binding z-score [5]	PBM binding z-score [6]	PBM binding z-score [7]	PBM binding z-score [8]	PBM binding z-score [9]	PBM binding z-score [10]	PBM binding z-score [11]	PBM binding z-score [12]	PBM binding z-score [13]	PBM binding z-score [14]	PBM binding z-score [15]	PBM binding z-score [16]	PBM binding z-score [17]	PBM binding z-score [18]	PBM binding z-score [19]	PBM binding z-score [20]
CTACCAAGGTGAACAAGGTCGTAGATTACTATTC	1.44	1.27	-0.0649	1.62	-0.766	2.66	1.19	1.36	0.159	0.588	2.43	2.87	0.349	0.813	0.756	2.37	0.924	2.56	0.0983	2.17
ATCTCTAGGTAAAGATAGTTTAGTGAATGCAAAT	0.535	0.896	0.494	0.361	0.415	0.104	0.777	0.218	0.448	0.329	1.81	2.04	1.07	0.379	0.699	0.277	0.329	-0.0138	0.933	0.0107
CCCACTGGGGCAAGGTTACCATAACGCACAGCCA	0.184	0.769	-0.0723	0.417	-0.882	2.46	4.81	4.76	1.92	4.56	4.18	5.58	2.71	0.0183	1.07	0.144	-0.536	1.05	0.0116	1.75
ATCTCTAGGTAAAAGTTCAATGAATCCCGAGGAT	1.81	2.65	2.7	2.03	1.14	4.88	8.83	8.49	8.81	9.69	2.16	4.28	1.95	1.61	2.08	3.09	2.8	2.86	1.09	2.64
ACAGACAGGTGGGTGAAGGTAACTCAGCTGGACG	0.0751	-0.222	-0.335	-0.235	-0.295	0.238	0.861	0.585	-0.13	0.177	0.962	1.16	0.32	-0.724	0.276	-0.217	0.171	0.0103	-0.0597	0.155
TAGCCTAGGTCATTCAGGGGCCGGTATAGAAAGC	4.65	3.59	1.03	2.73	1.63	3.57	1.87	2.46	0.494	1.41	1.8	2.62	0.426	-0.644	1.79	2.11	-0.0709	3.04	-0.178	3.79
CTCGATAGGTCGGTTGAGGTGAGTATACGGATAA	0.692	0.287	-0.389	0.0394	-0.451	0.659	-0.0443	-0.187	-0.208	-0.177	-0.342	0.362	0.83	0.287	0.144	1.21	0.123	1.11	-0.0628	1.17
TGAATGAGGTTAAAGATCAGGGATCGTGGCGTCG	2.72	2.32	-0.45	1.43	0.3	4.23	5.54	6.39	4.69	6.83	2.1	3.36	0.927	0.328	2.57	1.75	-0.845	3.09	-0.37	1.85
GCTATAAGTTGAAAGGGCAACCGAATGATTCTCG	1.08	1.24	0.185	1.23	-0.471	3.05	2.26	3.37	1.46	3.15	0.434	0.831	0.223	0.266	1.11	1.41	0.107	2.56	0.129	2.46
CGTCCATGGTCAGCAGGTCAGTGAAAGCGACGTG	0.175	-0.104	-0.348	-0.0301	-0.987	0.781	-0.0482	-0.0239	-0.823	-0.464	0.0989	0.518	-0.843	-0.979	-0.43	0.159	-0.486	0.728	-0.616	2.28
GCTGCTAGGTCAACTGGTGGTCAGCTAAAGCTCG	4.15	3.04	-0.00351	1.99	-0.442	3.55	2.75	3.48	0.603	2.25	4.77	4.33	-0.118	-0.735	2.55	1.61	-0.644	3.34	-0.0343	4.23
AATACAGGTTCATCGTAGGCCAGAGTACGCACAG	3.44	4.91	1.85	2.3	0.451	3.19	1.67	1.31	0.478	0.764	0.0837	0.966	1.55	1.09	0.907	3.55	1.4	2.46	0.533	1.8
TCTTGTAGATCAACAGGAGGTTAAGAAAGATCGA	0.227	1.19	0.133	0.709	-0.3	1.22	-0.0134	1.2	2.19	1.56	1.3	0.568	0.392	0.445	0.0227	0.753	-0.259	0.995	-0.178	0.617
TCTTGTAGATCAACAGGAGGTCAAGAAAGATCGA	2.21	3.53	3.02	3.32	0.366	3.71	1.04	2.25	2.55	2.35	1.49	2.17	0.588	0.144	1.8	3.74	0.715	4.01	0.649	2.84
